# Source: PubChem BioAssay (NCI)
# About 83,000 compounds went through this panel and 20% of them were active in at least one assay; those are over-represented in the sample as a whole.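 Compound tested at a single concentration for 48 hours in 96-well plates; a percent growth value below 10 was scored as active.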 Values without a mark were called inactive. Calls of active or inactive are those of the source.
# Columns and labels:
# Experiment in all cases: NCI-60 one-dose screen, 48 h (100 = growth as untreated, 0 = no growth, -100 = all killed)
# Conditions in all cases: 10 µM unless noted
# HCT-15 colon = tested on: HCT-15 colon
# HT29 colon = tested on: HT29 colon
# SNB-75 CNS = tested on: SNB-75 CNS
# SNB-19 CNS = tested on: SNB-19 CNS
# U251 CNS = tested on: U251 CNS
# PC-3 prostate = tested on: PC-3 prostate
# SK-MEL-5 melanoma = tested on: SK-MEL-5 melanoma
# UACC-62 melanoma = tested on: UACC-62 melanoma
# LOX IMVI melanoma = tested on: LOX IMVI melanoma
# SK-MEL-28 melanoma = tested on: SK-MEL-28 melanoma
Structure (SMILES),growth (HCT-15 colon),growth (HT29 colon),growth (SNB-75 CNS),growth (SNB-19 CNS),growth (U251 CNS),growth (PC-3 prostate),growth (SK-MEL-5 melanoma),growth (UACC-62 melanoma),growth (LOX IMVI melanoma),growth (SK-MEL-28 melanoma)
COc1cc(Nc2ccnc3ccc(Br)cc23)cc(OC)c1OC,30.6%,14.2%,-4.34% (active),32.9%,18.6%,26.7%,8.82% (active),30.4%,32%,58.3%
COC(=O)C1(C)COP(=O)(NC23CC4CC(CC(C4)C2)C3)OC1 (stereo not given),101%,100%,94.9%,104%,99.5%,94.6%,99.9%,109%,98.2%,98.7%
O=C(CCCCCCc1nc2ccc(Br)cc2[nH]1)NO,35.9%,1.25% (active),-2.57% (active),1.94% (active),-15.4% (active),16.7%,-81.5% (active),-79.8% (active),-98.9% (active),-16.7% (active)
CCCCCCCCCCCCCCC(C(=O)OCC)C(=O)OCC,99.5%,115%,94.7%,102%,104%,108%,99.3%,101%,119%,102%
Clc1ccc(-c2nc(Br)cn3ccnc23)cc1,86.1%,87.6%,91%,82.5%,78.2%,81.6%,80.7%,77.4%,77.8%,100%
Cc1cc(C#Cc2ccccc2)ccc1-n1c(/C=C/c2ccc(F)cc2)nc2ccccc2c1=O,69.8%,59.3%,86.5%,88.5%,82%,18.2%,36.8%,55.1%,71.2%,94.4%
CC(C)NCCCCCNc1cc(O)cc2cccnc12,94.6%,54.2%,56.4%,107%,101%,92.4%,88.2%,94.5%,72.2%,91.6%
CCn1c(CN2CCN(Cc3ccccc3)CC2)nc2cc(NC(=O)c3cccs3)ccc21,3.47% (active),-55.6% (active),-96.6% (active),-41.7% (active),-91.4% (active),-51.5% (active),-98.9% (active),-92.8% (active),-89.7% (active),-91.2% (active)
Oc1ccc(Cl)cc1-c1cc(-c2ccccc2Cl)[nH]n1,29.2%,92.2%,44.2%,88%,67%,44.1%,68.7%,59.5%,51.7%,89.7%
CCc1ccc(Nc2cc(C)c3ccc(O)cc3n2)cc1,70.7%,19.6%,57.8%,96.5%,60.9%,62.2%,60.6%,30.8%,48.5%,95.6%
CCOC(=O)c1ccc(N(CCC(=O)O)C(C)=O)cc1,103%,97.4%,94.7%,106%,102%,90%,102%,99.4%,105%,103%
COc1ccc(-c2nnc(SCC(=O)Nc3ccc(C(=O)/C=C/c4ccc(Cl)cc4)cc3)n2-c2ccccc2)cc1,94.7%,99.2%,86.5%,99.6%,85.8%,87.9%,92.1%,83.7%,103%,101%
CCC1CCc2nc3sc(C(=O)Nc4cccc(F)c4)c(N)c3cc2C1 (stereo not given),31.7%,33.5%,51.7%,76.9%,56.3%,63.6%,41.9%,39.5%,61.3%,59.7%
COc1ccc(C2=NN(C=O)C(c3ccc(OS(=O)(=O)c4ccc(C)cc4)c(OC)c3)C2)cc1 (stereo not given),61.8%,35%,68.9%,62.5%,60.3%,48.4%,6.93% (active),50.1%,57.3%,75.5%
Fc1ccc2nc(-c3ccc(-c4noc(-c5ccc(Cl)cc5)n4)cc3)[nH]c2c1,109%,103%,110%,110%,103%,102%,104%,113%,104%,128%
Cc1cc(O)ccc1C1=NN(c2ccc(S(N)(=O)=O)cc2)C(=O)CC1,35.2%,11.2%,63%,82.3%,53%,50.7%,25.2%,27.2%,63%,58%
COC(=O)c1ccc(NC(N)=NCCC(C)(C)c2ccc(C(F)(F)F)cc2)nc1,37.8%,11.6%,67.3%,59.9%,30.5%,36%,-85.4% (active),55.2%,-77.3% (active),35.2%
C[C@@H](C[C@H](CC1CC1)c1ccccc1)c1ccc2ccccc2c1,107%,105%,85%,101%,101%,98.9%,99.9%,103%,98.4%,107%
CC1C2CCC(C2)C1COCCOCCO (stereo not given),98.3%,102%,109%,123%,91.9%,101%,106%,104%,94.9%,109%
NC(=O)c1noc(C(=O)c2ccccc2)c1N,89.4%,83.6%,95.9%,90.4%,85.8%,90.9%,97.9%,96.6%,98.8%,98.6%
CCCCCCCCCCCCCCCCS(=O)(=O)Nc1cc(C(=O)NN)cc(C(=O)NN)c1,50.5%,88%,94.3%,52.2%,47.9%,38.8%,73.7%,70.3%,70%,91.9%
FC(F)(F)C1=NNC(c2ccc3ccccc3c2)=NN1,97.9%,107%,80.3%,96.6%,99.2%,109%,97.8%,101%,90.5%,112%
CCCOC(=O)C1c2cc3c(cc2CC(C)C1C(=O)OCCC)OCO3 (stereo not given),108%,72%,85.6%,98.9%,95.2%,82.9%,92.4%,75.4%,65.4%,103%
Cc1ccc(NC(=O)c2[nH]c(SCCN(C)C)nc2-c2ccc(F)cc2)cc1C#Cc1cnc2cccnn12,-19.6% (active),-14.9% (active),-59.7% (active),21.4%,-58.8% (active),34%,45.5%,35.8%,-49.2% (active),-72.4% (active)
O=C(O)C1[S][Sb]([CH](C(=O)O)[CH](C(=O)O)[Sb]2[S]C(C(=O)O)C(C(=O)O)[S]2)[S]C1C(=O)O (stereo not given),87.6%,80.8%,83.8%,92.9%,73.1%,83.4%,3.78% (active),89.2%,8.37% (active),61.1%
CCCCCCCCCC1=NC(C)(C)CN1C(C)(C)CO,82.2%,49.2%,102%,92.1%,82.6%,83.8%,84%,98.8%,85.6%,131%
CCCCCCCCCCCCCC[N+](C)(C)CCCCCCCCCCCCCC,75.1%,30.5%,62.9%,70.4%,44.7%,12.6%,69.4%,42.6%,51.8%,89.3%
